# System: RARb:RXRa (NR concentration 270 nM, RXRa partner concentration 90 nM)
# Experiment: PBM binding z-score (relative to random genomic background probes); higher = stronger binding; sequences stand for … in GC…GCGATTGACAGCGTAGAATGAAGG
# In short: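 Random background probes are the reference for binding z-scores. These scores derive from regression-normalized fluorescence on custom Agilent 4×180K protein-binding microarrays incubated 1 h with ligand-free nuclear receptor dimers. Binding was detected with antibodies against each partner (one per run).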
row,Sequence,PBM binding z-score
1,CCACGGAGGACAGAAGGTCAGAGCTGTCCGCTTT,3.21
2,ATCTCGAGGTAAAGTTCAGTGAAAGATCGATAGA,2.86
3,CCAGACAGGTGTAAGGTAACTCAGTCTGGTACGC,-0.403
4,CGAACTAGGTCATCCAGGACAGTGTATACATTGA,4.02
5,CGAACTAGGTCATCCAGGGCAGTGAATACATTGA,4.29
6,GCTTTCGGGTCAAAGGTTATAGCATGAATAGAAT,4.59
7,GCGACTGGGGTAAAGCAGGTTACCATAAGGTTGG,0.44
8,AGAATGAGGTTATGAAGATCAGGGAATTGCGGTC,1.7
9,GGAACGAGGGAAAAGTTGATAGCATCTGTCGACG,-0.212
10,ATATGTAGGTTAGCTGGGTTCATTCAGACTAGGC,1.35
11,AGAATGAGGTTATAAGTAGATCAGGGAAGAAAGT,1.25
12,TCTAGCAGGCCAAAGGGTCACTCAAGAGGTACGG,3.74
13,GCGACTGGGGCAAAGCAAGTTACCATAAGGTTGG,0.659
14,GTACCAAGGTGAATAGGACGTTGATGAGTAGGCG,1.14
15,TCAAGTAGGTTACCAATGGGGCATTCAGCTTTCT,1.27
16,TCATATAGGTACTACAGGTGAAAGTCGGCATCTA,0.472
17,TCATATAAGTAAACAGGTGAAAGTCCGTAAGTTA,0.383
18,TCATGTAGGTAAATGCTAGGTGAAAGTCCGATCT,0.378
19,CCTTACGGGTCACGAGGTTATAGGACGACGAGCG,4.56
20,ATATCAAGGTGATCGTGAGGTCGTTGATACTAAC,1.69

row,Sequence,PBM binding z-score
1,TAGCCTAGGTCATGCGGGCCACTATAGTGTCGGC,3.69
2,GTACCAAGGTGAAGAGGTCGTTGATGAGTAGGCG,2.35
3,CCTAGTTGGTCAAAGTCACACACGCTATAGGTAC,1.42
4,TCTTGTAGATCAAGCACGTTAAGAAAGCCTGAGT,-0.035
5,TTACCAAGGTGAGAGGTCGTTGATGCACGCCTTG,2.33
6,TCTTGTAGATCAAAGGCTAAGAAAGCCGAAGCCT,0.153
7,TAGCCTAGGTCAGAACGGGCCAGTATACGCTATA,2.75
8,ATCGAAAGGTCGAAGGCGAGTATACCCACCCGAA,3.57
9,CCTAGCAAGCCAATCTGGGTCACTCAAGGCTTGA,0.92
10,CCGAGTTGGTCAGGAGGTCACACACCGGATATGA,3.66
11,AGAGACAGGTGAGTGAAGGTAACTCAGCTGGACG,0.876
12,GCTCGGCGGACAAGGTCAGAGCTTTGTCCGTAGA,2.81
13,ACTAGCAGGCCAAGTTTGGGCCACTCAAACAAAG,0.466
14,ACTAGCAGGCCAAGTTTGGGTCACTCAGACAAAG,1.71
15,CCTTACGGGTCACTCCAGGGTATAGCATCGGAGT,3.54
16,GGAACGAGGGCAATTTGATAGCAGAGTTTGATGG,1.64
17,CGTCCAAGGTCATAGGAGGTCAGTTAAGACAGAT,5.36
18,CGTCCAAGGTGAGCAGGTCAGTGAAAGCGACGTG,2.67
19,GCTAGTTGGTCAGTAAAAGGTCACACATCGGTCG,4.26

# Source: the supplement of paper PMC6555819
